Bioassay records as filed in PubChem BioAssay.
DPM-DC inhibit = inhibitors of Streptococcus pneumoniae diphosphomevalonate decarboxylase; purified DPM-DC, PK/LDH coupled NADH fluorescence; calls only at 10 µM; 65,000 tested, 0.49% active; AID 556;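 active = the 320 compounds with the highest percent inhibition in the single-dose primary screen, excluding strongly autofluorescent ones, cut at about 32% in these data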;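 note: kinetic rate of NADH fluorescence loss reporting ADP formed by the decarboxylase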
Fluor 339 460 = intrinsic fluorescence of library compounds, ex339/em460 – biochemical, MLSMR library, data from DPM-DC assay, artefact control, profiling panel; fluorescence fold increase at 10 µM; 65,000 tested, 5.5% active; AID 709; compound autofluorescence, ex339/em460 nm, NADH buffer; stronger effect = higher value; 1 = no-compound wells, NADH background;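 active = at 10 µM, mean starting fluorescence two-fold or more over control wells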;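 note: signal is the first read of a kinetic run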
MK inhibit = blocks S. pneumoniae mevalonate kinase; purified MK, PK/LDH-coupled NADH absorbance 340 nm; inhibition, % at 10 µM; 65,000 tested, 0.48% active; AID 555;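 active = ranked among the strongest by inhibition in the single 10 µM screen, a fixed top-ranked set picked for dose follow-up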
NADH coupling = blocks coupling enzymes of NAD/NADH assays. coupled PK/LDH NADH assays, four targets. IC50, µM (top dose mostly 10 µM), for the others: at the top dose inhibition. 65,000 tested, 0.02% active. AID 774;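 active = single-dose screening hits from any of four coupled enzyme assays that gave an IC50 when retested across doses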;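 note: the DPM-DC format reads NADH fluorescence rather than 340 nm absorbance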
Abs 340nm = compounds absorbing at 340 nm. compound absorbance at 340 nm, fold over control. fold change at 10 µM. 65,000 tested, under 10 active. AID 708;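 active = at 10 µM dose, initial 340 nm absorbance at least 2 fold that of control wells; inactive = change under 2 fold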;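 note: initial absorbance extrapolated from kinetic A340 decline of NADH oxidation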
PMK inhibit = blocks S. pneumoniae phosphomevalonate kinase; AID 539; 65,000 tested, 0.49% active; inhibition, % at 10 µM; purified PMK, PK/LDH-coupled NADH absorbance 340 nm;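 active = top-ranked compounds by inhibition in the single 10 µM screen, taking a fixed number of the strongest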;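 note: 0% = full reaction with DMSO carrier and 100% = background rate without enzyme reaction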
Numbers without * were called inactive; i = inactive; x = no result shown; + = active, no number. This is a sample that favours compounds with a hit; in the whole collection about 6.8% have one here.

SMILES	DPM-DC inhibit	Fluor 339 460	MK inhibit	NADH coupling	Abs 340nm	PMK inhibit
CCOC(=O)c1cc(-c2ccc3c(c2)OCO3)nc2onc(C)c12	x	3.3*	0	4%	1	7
COc1ccc2cc(CN(C(=O)Nc3ccccc3OC)C3CCCC3)c(=O)[nH]c2c1	i	1.1	9	6%	1.1	9
COc1ccc2[nH]c(C)c(CN3CCCC(C)C3)c(=O)c2c1 (stereo not drawn)	i	2.1*	4	5%	0.98	2
CCOc1ccc(C2C(C(=O)OC)=CN(CCOC)C=C2C(=O)OC)cc1	x	2.5*	6	3%	1.1	0
CCOC(=O)C1CCN(C(=O)c2cn(CCOC)c(=O)c3c2c2ccccc2n3C)CC1	x	4.9*	4	7%	1.1	9
CCCCN(Cc1cc2cc(OC)ccc2[nH]c1=O)C(=O)COc1ccccc1	i	1.9	8	4%	1	7
COCCCNc1oc(COc2ccc(Cl)cc2Cl)nc1C#N	i	1.4	7	4%	0.98	6
Cc1ccc(-c2oc3ncnc(N)c3c2-c2ccc(C)cc2)cc1	x	3.5*	5	4%	1.1	3
O=C(NC1CCCc2ccccc21)C1CCN(c2c3c(nc4ncnn24)CCC3)CC1 (stereo not drawn)	x	4.7*	5	6%	1.1	6
CCOC(=O)Nc1ccc2c(C)cc(=O)oc2c1	x	3.7*	12	9%	1.2	5
COCC(=O)N(C)c1nnc(-c2ccccn2)s1	i	2*	0	3%	0.99	4
CCOc1ccc(-c2nnc(-c3snc(-c4ccc(F)cc4)c3N=CN(C)C)o2)cc1	x	3.8*	0	4%	1.1	7
COc1ccc(CC(NC(C)=O)C(=O)NC2CCN(S(=O)(=O)c3ccccc3)CC2)cc1OC (stereo not drawn)	i	1.1	3	5%	1	11
N#Cc1nc(-c2ccc(OCc3ccccc3)cc2)oc1N1CCC(C(N)=O)CC1	x	4*	7	9%	1.1	11
CCOC(=O)C1Cc2cc3c(cc2C1=O)CC(C(=O)OCC)C3=O (stereo not drawn)	x	3.7*	0	1%	1.1	2
CCC(C)NC(=O)C1CCN(c2nc(C)cc(C)n2)CC1 (stereo not drawn)	i	1.4	0	8%	0.99	19
Cc1sc2ncnc(Oc3ccc(-n4ccnc4)cc3)c2c1C	i	1	7	3%	1	8
O=C1CCCC2=C1C(c1ccncc1)c1c(nc(SCc3ccccc3)[nH]c1=O)N2 (stereo not drawn)	x	2.2*	10	5%	1.1	0
Nc1nc(N)c2nc(-c3ccccc3)c(N)nc2n1	x	2.5*	6	3%	1	8
CCN1CCN(C(=O)c2cnn3c(C(F)F)cc(-c4ccc(C)cc4)nc23)CC1	i	2.3*	9	13%	1.1	9
CSc1nc(-c2ccco2)nn1S(C)(=O)=O	i	1.1	3	3%	1	6
N#Cc1nc(-c2cccs2)oc1N1CCOCC1	x	2.3*	6	3%	1.1	0
Cc1nc2nc(-c3cccnc3)nn2c(C)c1Cl	i	1	8	2%	1	9
CCOC(=O)c1cccc(NC(=O)Cn2c(CC(=O)N3CCCC3)nc3ccccc32)c1	i	0.95	1	6%	0.98	11
CCc1c(C)c(C#N)c2nc3ccccc3n2c1Nc1c(C)n(C)n(-c2ccccc2)c1=O	+	0.69	10	15%	1	0
SMILES	DPM-DC inhibit	Fluor 339 460	MK inhibit	NADH coupling	Abs 340nm	PMK inhibit
CC[N+](C)(C)c1cccc(O)c1	i	1	4	1%	0.97	4
O=c1c2ccccc2ncn1Cc1nc2ccccc2s1	i	1.1	7	2%	1.1	0
Cc1cc(NS(=O)(=O)c2ccc(NC(=O)C(C)Oc3ccc4c(C)cc(=O)oc4c3)cc2)no1 (stereo not drawn)	i	2*	9	10%	1.1	6
COc1ccccc1-c1nnc(NC(=O)c2ccc(S(=O)(=O)N(C)Cc3ccccc3)cc2)o1	x	3*	6	5%	1	10
Nc1nc(SCC(=O)NCc2ccco2)[nH]c(=O)c1-c1ccccc1	i	1.1	4	4%	1	8
Cc1cccc(NC(=O)Cn2cnc3ccc(S(=O)(=O)N4CCC(C)CC4)cc3c2=O)n1	i	1.1	x	4%	0.94	8
O/N=C1\CCCc2oc3c(c21)CCCC3	i	1.1	6	3%	1	0
COCC(=O)Nc1c(C(=O)Nc2ccccc2OC)oc2ccccc12	i	1.2	2	2%	1	11
CS(=O)(=O)Nc1ccccc1C(=O)NCc1ccco1	x	3.9*	9	5%	1	0
C=CCn1c(-c2ccccc2)nc2nc3ccccc3nc21	x	2.1*	0	11%	1.2	21
CC(=O)Oc1ccc2oc(C)c(C(=O)N3CCOCC3)c2c1	i	1.1	0	0%	1	0
COc1cccc(OC)c1-c1nn2c(-c3ccccc3Cl)nnc2s1	i	1.2	3	1%	1	1
Cn1cc(C(=O)NCCN2CCN(c3cccc(Cl)c3)CC2)c2c3ccccc3n(C)c2c1=O	i	2*	0	2%	1.1	5
O=C(COC(=O)c1cc(-c2cccs2)nc2ccccc12)NCc1ccco1	x	4.9*	2	9%	1	15
COc1ccccc1OCc1nc(C#N)c(N2CCC(C(N)=O)CC2)o1	i	1.1	7	5%	1	9
CCOc1ccc(N(Cc2cc3cc(OC)ccc3[nH]c2=O)C(=O)C2CCCO2)cc1 (stereo not drawn)	i	3*	1	8%	1.1	0
COc1ccc(C(=O)c2oc3ccccc3c2N)cc1	i	1.5	10	9%	1.1	0
CCCc1cc(=O)n2[nH]c(NCc3c(F)cccc3Cl)nc2n1	i	1.1	6	4%	1	4
Cc1cc(NC(=O)Cn2nc(-c3ccccc3F)ccc2=O)ccc1-n1cnnn1	i	0.79	7	14%	0.99	12
O=CN(Cc1ccco1)C1(C(=O)NC2CCCCC2)CCCCC1	i	1.1	14	7%	0.96	8
COc1nc(-c2ccccc2)ccc1-c1noc(C)n1	i	1.3	9	6%	1.1	0
O=C(c1cc2c(=O)oc3ccccc3c2s1)N1CCOCC1	i	0.96	8	10%	1.1	17
c1ccc2c(-n3cccn3)cccc2c1	i	1.1	8	5%	1	8
COc1ccc2[nH]c(=O)c(CN(Cc3ccco3)Cc3nnnn3Cc3ccccc3)cc2c1	i	2.3*	9	7%	1.1	5
